Compound activity (PubChem)
IL1B secr inh – inflammasome signaling inhibition, IL-1 beta readout; THP-1 LPS/ATP IL-1B secretion, AlphaLISA, 16 h; hits give low values; activity change, % at 57.5 µM; hit rate 4.7% among 360,000; AID 743279; in the data active = activity change below about -50%; inconclusive = mostly about -30% to -49%
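Secreted IL-1B measured by AlphaLISA bead assay after 16 h compound exposure of THP-1 cells; compounds (final up to 57.5 uM) added 1 h before LPS (250 ng/mL) and ATP (1.25 mM) stimulation; lower signal means less secretion.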
ELG1 DNA repair – blocks ELG1-dependent DNA repair in HEK293T cells; HEK293T ELG1-luciferase reporter, luminescence, 16 h; DNA damage induced by 5-fluorouridine; hit rate 2.3% among 330,000; Potency, µM (series often up to 46.1 µM), inactives show at the top dose activity change, negative = inhibition, most hits filed as inhibitors; also: potency is read from the fitted curve at half-maximal effect; nearly all actives have a fitted effect of over 55% in size
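Luminescence from the luciferase reporter, measured 30 min after ONE-Glo reagent at room temperature, was the read-out. Beforehand, 2,000 cells per well were exposed for 16 hr at 37 °C to 5-fluorouridine together with compound or vehicle.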
TDP1 inh – blocks human tyrosyl-DNA phosphodiesterase 1; hit rate 0.28% among 350,000; Q9NUW8; recombinant TDP1, AlphaScreen DNA substrate cleavage; AID 485290; Potency, µM (doses to about 130 µM), inactives show at the top dose activity change, negative = inhibition, actives largely listed as inhibitors; also: potency is read from the fitted curve at half-maximal effect; nearly all actives have a fitted effect of over 40% in size
Target sequence (Q9NUW8 whole entry, looked up): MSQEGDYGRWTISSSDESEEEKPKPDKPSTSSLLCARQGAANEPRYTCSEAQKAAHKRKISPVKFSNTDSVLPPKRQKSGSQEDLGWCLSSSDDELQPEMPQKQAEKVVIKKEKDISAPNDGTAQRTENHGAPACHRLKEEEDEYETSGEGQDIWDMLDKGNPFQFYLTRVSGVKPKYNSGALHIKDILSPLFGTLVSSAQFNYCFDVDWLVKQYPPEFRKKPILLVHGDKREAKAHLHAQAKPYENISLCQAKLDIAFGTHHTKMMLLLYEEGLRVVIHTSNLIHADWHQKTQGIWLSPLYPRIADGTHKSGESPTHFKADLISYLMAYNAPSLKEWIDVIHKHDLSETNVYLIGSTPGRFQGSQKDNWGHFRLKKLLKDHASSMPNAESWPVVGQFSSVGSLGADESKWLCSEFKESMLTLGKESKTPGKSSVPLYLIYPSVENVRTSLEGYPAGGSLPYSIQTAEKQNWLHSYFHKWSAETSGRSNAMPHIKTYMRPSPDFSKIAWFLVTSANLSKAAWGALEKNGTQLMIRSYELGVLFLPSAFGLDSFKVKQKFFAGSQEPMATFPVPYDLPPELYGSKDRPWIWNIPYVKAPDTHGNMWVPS
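Signal: AlphaScreen proximity between streptavidin donor and anti-FITC acceptor beads on intact substrate. Reaction: Tdp1 1 nM, substrate 15 nM final, 5 min RT after 15 min compound preincubation.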
Giardia kill – Giardia lamblia killing; Giardia lamblia trophozoite viability; activity change, % at 7.66 µM, hits read low; hit rate 0.15% among 340,000; AID 540267; in the data active = activity change below about -80%; inconclusive = between about -30% and that limit;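 also: parasites exposed to compound for two days anaerobically before the ATP read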
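Media and compound were dispensed first, then trophozoites at 100 cells/well; plates sat 48 hrs at 37 deg C without oxygen before ATP luminescence reagent was added and read after 15-30 min at room temperature.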
TDP1 cell CPT – DT40-hTDP1 cell growth loss with CPT. chicken DT40 Tdp1-/-;hTDP1 cells + 20 nM CPT, ATP luminescence, 48 h. Potency, µM (series often up to 46.2 µM), for the others: top-dose activity change, negative = growth inhibition, hits mostly inhibitors. hit rate 12% among 420,000; also: potency is read from the fitted curve at half-maximal effect; nearly all actives have a fitted effect of over 55% in size
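Chicken DT40 Tdp1-/- cells complemented with human TDP1, 400 cells/well, exposed to compounds plus 20 nM camptothecin for at least 48 h at 37 C; viability read as ATP content by CellTiter-Glo luminescence.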
DT40 TDP1 no CPT – qHTS for Inhibitors of human tyrosyl-DNA phosphodiesterase 1 (TDP1): qHTS in cells in absence of CPT; Potency, µM (top dose mostly 46.2 µM), inactives show at the top dose activity change, negative = growth inhibition, actives largely listed as inhibitors; DT40 Tdp1-/- hTDP1 cells, no CPT, ATP luminescence, 48 h; hit rate 15% among 420,000; AID 686978, 2013; also: potency is read from the fitted curve at half-maximal effect; nearly all actives have a fitted effect of over 55% in size
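DT40 Tdp1-/-;hTDP1 cells, no CPT (DMSO vehicle only), 400 cells/well; compounds pin-transferred; ≥48 hr, 37 °C; CellTiter-Glo 30 min RT dark, luminescence read.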
The depositor's hits bear a star; u = inconclusive; x = no result given; ! = not active in a repeat; [ ] = another dose, or the depositor's remark. Rows were chosen to be rich in hits. Some 19% of all compounds tested hit in one or more screens of this group. Unless noted, calls follow the shape of the dose curve; as a rule, active = well fitted curve in the direction sought with a large enough effect; inconclusive = small, poorly fitted or top-dose-only effect, or another doubt; inactive = no such curve, though single readings can be large; an effect the other way counts as inactive or inconclusive. % is scaled to controls: 0 for no effect and ±100 for the full control effect.

SMILES	IL1B secr inh	ELG1 DNA repair	TDP1 inh	Giardia kill	TDP1 cell CPT	DT40 TDP1 no CPT
Cc1noc(C)c1S(=O)(=O)N(C)C[C@H]1OCc2cnnn2CCCC(=O)N([C@@H](C)CO)C[C@H]1C	-18	x	x	x	9%	-18%
CCCCCc1c(-c2ccccc2F)ncn1CCc1ccccc1OC	-95*	x	x	x	16µM*	18µM*
Cc1ccc(-c2cc(C(F)F)n3ncc(C(=O)Nc4cn(C)nc4C)c3n2)cc1	-11	u	6%	7	-19%	u
CC(=O)O[C@]1(C(C)=O)CC[C@H]2[C@@H]3C[C@H](C)C4=CC(=O)CC[C@]4(C)[C@H]3CC[C@@]21C	u	-4%	5%	-9	18µM*	16µM*!
Cn1c(-c2ccc(Cl)cc2)cnc1NCc1cc2c(cc1[N+](=O)[O-])OCO2	-82*	-13%	5%	-10	u	u
Cc1nc2ccc(NS(=O)(=O)c3ccc(F)cc3F)cc2s1	27	0%	1%	-9	u	u
Oc1oc(-c2ccccc2)nc1C=Nc1cccc2ccccc12	13	-3%	u	14	u	16µM*
CCN1CCN(c2nc(N)c([N+](=O)[O-])c(Nc3ccc(C)cc3)n2)CC1	-62*	u	1%	14	u	u
CCN(CCC#N)c1ccc(/C=C/c2ccnc3ccccc23)cc1	x	x	x	x	u	20µM*
COC(=O)c1c(NC(=O)c2ccc([N+](=O)[O-])o2)sc2c1CCN(C(C)C)C2	-97*	-18%	4%	u	0.58µM*	0.82µM*
CC(C)C[C@@H]1CN=C(N)N1C[C@@H]1CCCN1C[C@H](C)N1C[C@@H](Cc2ccccc2)N(CCc2ccc(Cl)c(Cl)c2)C1=N	0	-4%	-2%	-9	18µM*	u
Cc1cc(NC(=O)C(C)SCC(=O)OCc2ccc([N+](=O)[O-])cc2)no1 (stereo not given)	11	8%	-5%	7	1%	-1%
CCC(=O)N1CCc2cc(Br)cc(S(=O)(=O)CCC(=O)N(CC)Cc3ccccc3)c21	x	x	6%	x	u	u
CCN(CC)C(=O)CC(c1ccc(OC)cc1)c1c(OC)cc(OC)c2ccc(=O)oc12 (stereo not given)	-23	13%	-13%	-29	23µM*	u
Cc1ccc2nc3c(cc(S(=O)(=O)c4ccccc4)c(=N)n3Cc3ccco3)c(=O)n2c1	-52*	u	5%	29	-29%	u
CCCCC1CC(CSC(=N)N)OC1=O (stereo not given)	-13	-27%	5%	0	u	u
COc1cccc(Nc2nc(N)nc(C(F)(F)F)n2)c1	-9	u	0%	26	-4%	-17%
COc1ccccc1Cc1c(-c2ccco2)nc2c(C)cc(Br)cn12	-13	x	x	x	2.9µM*	5.8µM*
O=C(N/N=C(\c1ccccc1)c1cccnc1)c1ccc(O)cc1	-12	-4%	6%[56.1 µM]	-15	-17%	13%
CC(C)(C)c1ccc(C(=O)C2CC2)cc1	-26	x	x	x	7%	0%
CCCn1c(/C=C/c2ccccc2)nc2ccccc21	-21	u	-4%	-8	u	23µM*
CCCc1cc(=O)oc2c(C)c(O[C@@H]3O[C@H](CO)[C@@H](O)[C@H](O)[C@H]3O)ccc12	-11	u	x	-7	u	7.3µM*
CC(C)c1ccc(Nc2ncnc3onc(-c4ccc(F)cc4)c23)cc1	x	x	-11%	x	18µM*	u
COc1cc(/C=C/C(=O)c2ccc(O)cc2O)ccc1O	x	x	16%	x	x	x
COC(=O)CN1C(=O)C(O)(CC(=O)c2ccc(Cl)cc2)c2ccccc21 (stereo not given)	17	-2%	-2%	-1	u	u
SMILES	IL1B secr inh	ELG1 DNA repair	TDP1 inh	Giardia kill	TDP1 cell CPT	DT40 TDP1 no CPT
Cc1ccc(-c2nc3cc(NC(=O)c4cc5ccccc5o4)ccc3o2)cc1	x	x	-5%[12.3 µM]	x	-20%	u
CCOc1ccc(N/C(N)=N/c2nc(CSc3nnc(C)s3)cc(=O)[nH]2)cc1	37	u	-3%	-11	0.65µM*	0.58µM*
O=Cc1cn(-c2ccccc2)nc1-c1ccc(F)cc1	-18	u	x	0	u	21µM*
CCS(=O)(=O)Nc1cc(-c2cn3ccc(C)cc3n2)ccc1C	x	x	7%	x	u	21µM*
CN(C)CCNC(=O)c1ccc2c(c1)N(Cc1c(F)cccc1Cl)C(=O)c1ccccc1S2	x	x	2%	x	16µM*	23µM*
Cc1cc(NC(=O)c2ccccc2C)n(-c2cccc(F)c2)n1	-10	-2%	x	-20	-16%	-29%
CN(C)S(=O)(=O)c1ccc2oc(SCC(=O)c3c(N)n(C4CC4)c(=O)[nH]c3=O)nc2c1	22	u	-1%	11	-8%	4.1µM*
COc1ccccc1N1CCN(C(=O)c2c3c(nc4ccccc24)C(=O)N(C2CCCCC2)C3)CC1	x	x	10%	x	13µM*	21µM*
CSc1ccc(/C=C2\C=Cc3ccc([N+](=O)[O-])cc32)cc1	x	x	x	x	u	11µM*
CCN1C(=O)[C@H]2[C@@H](c3ccc(C(F)(F)F)cc3)N[C@]3(CCCN(Cc4ccccc4)C3=O)[C@H]2C1=O	-20	x	x	x	21µM*	16µM*
O=S(=O)(c1cccc2ccccc12)N1CCN(c2nc(-c3cccs3)nc3ccccc23)CC1	x	x	0%	7	u	10µM*
O=C(/C=C/c1cn(-c2ccccc2)nc1-c1cccnc1)NCCN1CCOCC1	-17	1%	0%	-24	-25%	u
Cc1ccc(Sc2ccc([N+](=O)[O-])cc2[N+](=O)[O-])nc1	-188*	15%	8%	-19	2.6µM*	2.9µM*
Cc1noc(C)c1-c1ccc2ncnc(NCc3ccc(-c4ccccc4)cc3)c2c1	x	x	11%	x	x	x
CN(c1ccccc1)S(=O)(=O)c1ccc(C(=O)N2CCCC(C(F)(F)F)C2)cc1 (stereo not given)	14	u	-5%	26	u	u
CC1(C(=O)N2CCN(C(=O)c3ccco3)CC2)CCN1Cc1ccccc1OC(F)F (stereo not given)	-5	x	x	x	0%	3%
CN(Cc1nc2ccccc2c(=O)[nH]1)Cc1nc2ccsc2c(=O)[nH]1	30	u	8%	7	0.52µM*	0.92µM*
Cn1c2ccc(F)cc2c2nnc(SCCN3CCOCC3)nc21	8	u	x	-7	1%	-16%
Cc1ccc(S(=O)(=O)c2cnc(-c3ccccc3)nc2N2CCCCC2)cc1	-8	-7%	-3%	-4	u	u
FC(F)(F)c1ccc(C2=Nc3ccccc3NC(c3cccs3)=N2)cc1	x	x	7%	x	-16%	u
